Results as given in PubChem BioAssay (NCI).
This is part of a sample that, as a whole, favours compounds with a hit. Of some 83,000 tested, about 20% had one in any assay.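 Plates (96-well) were seeded with cells, treated with compound at one concentration, and incubated for 48 hours before percent growth was determined.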 Calls of active or inactive are those of the source. How the source made its calls: active means growth percent below 10; inactive means the rest.

Tests used:
Test in all cases: NCI-60 one-dose screen, 48 h (100 = growth as untreated, 0 = no growth, -100 = all killed)
Settings in all cases: 10 µM unless noted
HCT-15 colon = tested on: HCT-15 colon
HT29 colon = tested on: HT29 colon
SNB-75 CNS = tested on: SNB-75 CNS
SNB-19 CNS = tested on: SNB-19 CNS
U251 CNS = tested on: U251 CNS
PC-3 prostate = tested on: PC-3 prostate
SK-MEL-5 melanoma = tested on: SK-MEL-5 melanoma
UACC-62 melanoma = tested on: UACC-62 melanoma
LOX IMVI melanoma = tested on: LOX IMVI melanoma
SK-MEL-28 melanoma = tested on: SK-MEL-28 melanoma

Measured: growth

COc1ccc(C(=S)c2cc(OC)c(OC)c(OC)c2)cc1OC(=O)CCl
active: U251 CNS 4.79% | SK-MEL-5 melanoma -29.7%
inactive: HCT-15 colon 14.3% | HT29 colon 24% | SNB-75 CNS 53.8% | SNB-19 CNS 31.4% | PC-3 prostate 14.1% | UACC-62 melanoma 47.9% | LOX IMVI melanoma 19.6% | SK-MEL-28 melanoma 67.8%

CC(C)(C)c1nc2c(s1)c1nc(N)ncc1c1ccc(NS(=O)(=O)c3c(F)cccc3F)c(F)c12
active: UACC-62 melanoma -2.66% | SK-MEL-28 melanoma 4.5%
inactive: HCT-15 colon 42.7% | HT29 colon 10.8% | SNB-75 CNS 57.4% | SNB-19 CNS 105% | U251 CNS 73% | PC-3 prostate 51.9% | SK-MEL-5 melanoma 36.1% | LOX IMVI melanoma 20.5%

O=C(NC[C@H](O)CN1CCc2ccccc2C1)c1cc(NC2COC2)ncn1
inactive: HCT-15 colon 103% | HT29 colon 86.9% | SNB-75 CNS 74% | SNB-19 CNS 99% | U251 CNS 102% | PC-3 prostate 107% | SK-MEL-5 melanoma 107% | UACC-62 melanoma 91.8% | LOX IMVI melanoma 93.9% | SK-MEL-28 melanoma 88.3%

C=C(C)[C@@H]1CC[C@]2(C(=O)OCCCC[P+](c3ccccc3)(c3ccccc3)c3ccccc3)CC[C@]3(C)[C@H](CC[C@@H]4[C@@]5(C)CC[C@H](OC(=O)C(Cl)Cl)C(C)(C)[C@@H]5CC[C@]43C)[C@@H]12
active: HCT-15 colon -8.59% | HT29 colon 3% | SNB-75 CNS -46.6% | U251 CNS -37.1% | PC-3 prostate -26.2% | SK-MEL-5 melanoma -99.4% | UACC-62 melanoma -43.2% | LOX IMVI melanoma -93.7% | SK-MEL-28 melanoma -63.4%
inactive: SNB-19 CNS 11%

CN(CCC#N)C(=O)Nc1ccccc1
inactive: HCT-15 colon 104% | HT29 colon 94.6% | SNB-75 CNS 99.2% | SNB-19 CNS 109% | U251 CNS 102% | PC-3 prostate 99.5% | SK-MEL-5 melanoma 110% | UACC-62 melanoma 101% | LOX IMVI melanoma 96.2% | SK-MEL-28 melanoma 112%

CC[C@]12C=CCN3CC[C@@]4(c5ccc(OC)cc5N(C)[C@H]4[C@@](O)(C(=O)OC)[C@@H]1OC(=O)CCC(=O)O[C@H]1CC[C@H]4[C@@H]5CC[C@H]6CC(=O)CC[C@]6(C)[C@H]5CC[C@]14C)[C@@H]32
active: HT29 colon -2.17% | SK-MEL-5 melanoma 7.1%
inactive: HCT-15 colon 15.1% | SNB-75 CNS 41.9% | SNB-19 CNS 37.5% | U251 CNS 18.1% | PC-3 prostate 12.3% | UACC-62 melanoma 29.3% | LOX IMVI melanoma 27.9% | SK-MEL-28 melanoma 46.5%

Nc1c(C(=O)Nc2cccc3ccccc23)sc2nc3c(cc12)CCCCC3
inactive: HCT-15 colon 28.6% | HT29 colon 19.1% | SNB-75 CNS 19.4% | SNB-19 CNS 27.2% | U251 CNS 16.8% | PC-3 prostate 34.1% | SK-MEL-5 melanoma 37.1% | UACC-62 melanoma 38% | LOX IMVI melanoma 38.4% | SK-MEL-28 melanoma 71.7%

O=c1[nH]nc(-c2ccc(Br)cc2)c2sc(NC(=S)Nc3ccc(Cl)cc3)nc12
inactive: HCT-15 colon 103% | HT29 colon 94.1% | SNB-75 CNS 95.7% | SNB-19 CNS 103% | U251 CNS 108% | PC-3 prostate 96.6% | SK-MEL-5 melanoma 99% | UACC-62 melanoma 89.5% | LOX IMVI melanoma 84.7% | SK-MEL-28 melanoma 109%

COC1=CC2C=C(C3N(c4ccccc4)NC(=O)[C@@H]4CCCN34)C(=O)NC2C=C1 (stereo not given in full)
inactive: HCT-15 colon 101% | HT29 colon 102% | SNB-75 CNS 85% | SNB-19 CNS 104% | U251 CNS 110% | PC-3 prostate 102% | SK-MEL-5 melanoma 102% | UACC-62 melanoma 104% | LOX IMVI melanoma 92.8% | SK-MEL-28 melanoma 108%

CCOCc1cc(C(C)(C)C)ccc1O
inactive: HCT-15 colon 104% | HT29 colon 94.6% | SNB-75 CNS 87.4% | SNB-19 CNS 98.3% | U251 CNS 94% | PC-3 prostate 93.7% | SK-MEL-5 melanoma 99.5% | UACC-62 melanoma 94.4% | LOX IMVI melanoma 96.5% | SK-MEL-28 melanoma 106%

CCc1ccc(OCc2ccccc2C(=O)Nc2ccc3nc(C)cc(N)c3c2)cc1
active: HCT-15 colon -75.4% | HT29 colon -87.4% | SNB-75 CNS -95.1% | SNB-19 CNS -80.6% | U251 CNS -90.9% | PC-3 prostate -88.1% | SK-MEL-5 melanoma -90.5% | UACC-62 melanoma -92.6% | LOX IMVI melanoma -83.9% | SK-MEL-28 melanoma -93.9%

c1ccc(-c2n(Cc3ccc4ccccc4n3)cc[n+]2Cc2ccc3ccccc3c2)cc1
inactive: HCT-15 colon 70.5%
active: HT29 colon -9.68% | SNB-75 CNS 3.74% | SNB-19 CNS 9.86% | U251 CNS 8.14% | PC-3 prostate 1.28% | SK-MEL-5 melanoma -95.2% | UACC-62 melanoma -46.2% | LOX IMVI melanoma -25.9% | SK-MEL-28 melanoma 0.22%

Cc1ccc2nc3nc4ccc[nH]c4cc3c2c1
inactive: HCT-15 colon 60.4% | HT29 colon 76.8% | SNB-75 CNS 72.3% | SNB-19 CNS 97.3% | U251 CNS 92.5% | PC-3 prostate 87.5% | SK-MEL-5 melanoma 71.7% | UACC-62 melanoma 94.3% | LOX IMVI melanoma 97.9% | SK-MEL-28 melanoma 116%

Cc1nnc(/N=C2\NC(=O)/C(=C/c3ccc(N(C)C)cc3)S2)s1
inactive: HCT-15 colon 47.7% | HT29 colon 106% | SNB-75 CNS 67.5% | SNB-19 CNS 80.1% | U251 CNS 72.1% | PC-3 prostate 57.8% | SK-MEL-5 melanoma 42.7% | UACC-62 melanoma 74.9% | LOX IMVI melanoma 64.6% | SK-MEL-28 melanoma 69.2%

COc1cc2nc3c(=O)n(-c4ccc(C#N)cc4)cnn3c(=O)c2cc1OC
inactive: HCT-15 colon 100% | HT29 colon 100% | SNB-75 CNS 73.9% | SNB-19 CNS 97.7% | U251 CNS 102% | PC-3 prostate 98.3% | SK-MEL-5 melanoma 96.1% | UACC-62 melanoma 95.1% | LOX IMVI melanoma 95.4% | SK-MEL-28 melanoma 99.8%

C=C1C(=O)O[C@H]2[C@H]1CCC(/C=N/c1ncc(Br)cc1N)=C\CC[C@@]1(C)O[C@@H]21
active: HCT-15 colon -45.3% | HT29 colon -18.6% | LOX IMVI melanoma -75.3% | SK-MEL-28 melanoma -25.8%
inactive: SNB-75 CNS 85.3% | SNB-19 CNS 44.2% | U251 CNS 47.9% | PC-3 prostate 26.7% | SK-MEL-5 melanoma 39.9% | UACC-62 melanoma 22.5%

CSc1nc(-c2cccs2)c2c(N)[nH]nc2n1
inactive: HCT-15 colon 99.6% | HT29 colon 93.2% | SNB-75 CNS 93.7% | SNB-19 CNS 106% | U251 CNS 98.9% | PC-3 prostate 93.6% | SK-MEL-5 melanoma 101% | UACC-62 melanoma 93.7% | LOX IMVI melanoma 93.3% | SK-MEL-28 melanoma 114%

O=[N+]([O-])c1cccc(CN(Cc2cccc([N+](=O)[O-])c2O)c2ccccc2)c1O
inactive: HCT-15 colon 69.4% | HT29 colon 56.1% | SNB-75 CNS 86.1% | SNB-19 CNS 92% | U251 CNS 85.4% | PC-3 prostate 71.1% | SK-MEL-5 melanoma 90.5% | UACC-62 melanoma 69.6% | LOX IMVI melanoma 79.6% | SK-MEL-28 melanoma 96.7%

C=CCn1c(SCC(=O)Nc2ccc(C(=O)/C=C/c3cc(OC)c(OC)c(OC)c3)cc2)nnc1-c1ccccc1
inactive: HCT-15 colon 61.1% | HT29 colon 49.1% | SNB-75 CNS 95.2% | SNB-19 CNS 86% | U251 CNS 64.4% | PC-3 prostate 94.1% | SK-MEL-5 melanoma 77.3% | UACC-62 melanoma 84.6% | LOX IMVI melanoma 68.7% | SK-MEL-28 melanoma 110%

CCCCc1n(Cc2ccc3ccccc3n2)cc[n+]1Cc1ccc2ccccc2c1
active: HT29 colon -8.3% | SNB-19 CNS 7.08% | U251 CNS 5.73% | PC-3 prostate 1.01% | SK-MEL-5 melanoma -94.3% | UACC-62 melanoma -57.7% | LOX IMVI melanoma -26.5% | SK-MEL-28 melanoma 0.554%
inactive: HCT-15 colon 76.7% | SNB-75 CNS 15.7%

COc1cc(/C=C/C(=O)c2cccs2)ccc1OCc1ccc(Cl)nc1
inactive: HCT-15 colon 62.5% | HT29 colon 97.3% | SNB-75 CNS 119% | SNB-19 CNS 66.6% | U251 CNS 35.3% | PC-3 prostate 69% | SK-MEL-5 melanoma 87.2% | UACC-62 melanoma 71.3% | LOX IMVI melanoma 27.2% | SK-MEL-28 melanoma 92%

CCOC(=O)NC(Cc1ccccc1)c1ccccc1 (stereo not given)
inactive: HCT-15 colon 106% | HT29 colon 97.5% | SNB-75 CNS 100% | SNB-19 CNS 104% | U251 CNS 99.9% | PC-3 prostate 94.7% | SK-MEL-5 melanoma 104% | UACC-62 melanoma 97.5% | LOX IMVI melanoma 94.9% | SK-MEL-28 melanoma 115%

Cc1cc(C)c2nc(Nc3nc(C)c(C)c(=O)[nH]3)nc(C)c2c1
inactive: SNB-75 CNS 51.3% | SNB-19 CNS 22% | U251 CNS 16.7% | PC-3 prostate 20.9%
active: HCT-15 colon 7.23% | HT29 colon 9.28% | SK-MEL-5 melanoma 2.14% | UACC-62 melanoma -37.7% | LOX IMVI melanoma 6.29% | SK-MEL-28 melanoma 3.48%

COc1ccc(Nc2nc(SCC(C)C)nc(-c3ccc(F)cc3)c2C#N)cc1
inactive: HCT-15 colon 46% | HT29 colon 24.3% | SNB-75 CNS 70.6% | SNB-19 CNS 50.3% | U251 CNS 56.7% | PC-3 prostate 49.2% | SK-MEL-5 melanoma 53.6% | UACC-62 melanoma 40.6% | LOX IMVI melanoma 57.8% | SK-MEL-28 melanoma 72.2%

COc1cc(NCC(=O)Nc2cc(Nc3cccc(C(F)(F)F)c3)ncn2)c(Cl)c(OC)c1Cl
inactive: HCT-15 colon 94% | HT29 colon 81.7% | SNB-75 CNS 83.4% | SNB-19 CNS 99.9% | U251 CNS 92.5% | PC-3 prostate 82.2% | SK-MEL-5 melanoma 95.2% | UACC-62 melanoma 75.5% | LOX IMVI melanoma 93.2% | SK-MEL-28 melanoma 105%

Cc1cnc(SCc2ccc(Cl)cc2Cl)nc1Nc1ccc(Cl)c(Cl)c1
inactive: HCT-15 colon 99.8% | HT29 colon 85.1% | SNB-75 CNS 85.4% | SNB-19 CNS 96.7% | U251 CNS 93.9% | PC-3 prostate 71.6% | SK-MEL-5 melanoma 93.4% | UACC-62 melanoma 53.4% | LOX IMVI melanoma 81.2% | SK-MEL-28 melanoma 111%
